Shown are actives, neighbours in structure and some others; about 1.5% of the full set was active somewhere.
S1P3 antag = S1P3 (human) receptor antagonism. inhibition, % at 4.98 µM. Q99500. actives 0.27% (n = 170,000). CHO S1P3 NFAT-BLA reporter, FRET fluorescence, antagonist mode;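 active = inhibition above the plate cutoff, the mean inhibition of test wells on that plate plus 3 SD, cut at about 28% in these data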;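 also: cells challenged with S1P at its EC80 of 0.8 µM; blue over green emission ratio from cleaved BLA substrate after 4 h stimulation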
S1P4 antag = antagonists of human S1P4 receptor. O95977. S1P4-expressing cells, antagonist mode, reporter read-out. inhibition, % at 4.98 µM. actives 0.26% (n = 220,000). AID 1510; in the data active = inhibition above about 29%
Insulin prom up = MIN6 insulin promoter up-regulation | MIN6 insulin promoter-GFP reporter, high-content imaging; active compounds read high | z-score at 5 µM | actives 0.3% (n = 190,000);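 active = z-score above 3 at 5 µM with at least 500 cells counted in the well; inconclusive = wells under 500 cells, flagged as cytotoxic or low count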
Hsp70 act = switches on Hsp70 transcription. activation, % at 10 µM. actives 0.04% (n = 200,000). HeLa Hsp70 promoter luciferase reporter, luminescence; scaled: vehicle 0, proteasome-inhibitor control 100%. AID 1203;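 active = activation above the mean across all tested compounds plus 3 SD, cutoff set per campaign, cut at about 5.5% in these data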
INS promoter inh = TRM-6 insulin promoter activity inhibition | TRM-6 cells (human fetal islet line), insulin promoter-eGFP reporter, imaging; reporter expression induced with tamoxifen | inhibition, % at 2 µM | actives 0.9% (n = 130,000);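 active = inhibition above the mean plus 3 SD, with well images judged a real hit on visual review, cut at about 60% in these data, passing the limit was not always enough; inconclusive = inhibition over the cutoff but images rejected on review; inactive = inhibition not above the cutoff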
S1P4 ag = human S1P4 receptor agonism; activation, % at 4.98 µM; O95977; S1P4-expressing cell line, agonist reporter assay; actives 0.35% (n = 220,000); in the data active = activation above about 11%
S1P4 antag cf = confirmation of human S1P4 receptor antagonists | shares compounds with S1P4 antag | S1P4-expressing cell line, antagonist mode, reporter read-out | inhibition, % at 4.98 µM | actives 71% (n = 520); in the data active = inhibition above about 30%
S1P1 antag = human S1P1 antagonism as S1P4 antagonist counter-screen. cell-based S1P1 antagonist counterscreen, inhibition. inhibition, % at 4.98 µM. actives 37% (n = 520). AID 1564. shares compounds with S1P4 antag; in the data active = inhibition above about 40%;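 also: receptor stimulated with S1P near its EC80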
Target sequence (P21453 whole entry, looked up): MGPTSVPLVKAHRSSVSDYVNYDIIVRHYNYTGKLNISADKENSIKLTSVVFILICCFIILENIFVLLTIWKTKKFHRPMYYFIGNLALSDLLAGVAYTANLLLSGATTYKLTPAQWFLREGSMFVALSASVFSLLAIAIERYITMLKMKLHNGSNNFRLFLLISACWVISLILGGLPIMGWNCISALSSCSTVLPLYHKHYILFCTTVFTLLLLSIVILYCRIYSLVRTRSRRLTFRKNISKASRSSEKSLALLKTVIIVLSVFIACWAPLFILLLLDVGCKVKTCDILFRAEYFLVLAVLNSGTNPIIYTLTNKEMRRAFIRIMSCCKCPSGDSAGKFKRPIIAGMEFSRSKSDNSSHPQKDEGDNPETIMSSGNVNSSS
Each line names hits and unclear results; the compound was inactive in the other large screens (follow-up assays come after a bar, where shown).

O=C(O)c1ccccc1C(=O)N1CC=C(c2ccccc2)CC1	none (no result: INS promoter inh)
Cn1c(SCc2ccccc2)nnc1-c1ccco1	none (no result: INS promoter inh)
CCn1c(Cl)c(C=O)s/c1=N\S(=O)(=O)c1ccccc1	S1P4 antag 87.8 (no result: Insulin prom up, Hsp70 act, INS promoter inh) | S1P4 antag cf 120.1 | S1P1 antag 118.6
COc1ccc(C(c2nnnn2CC2CCCO2)N2CCN(c3ccc(F)cc3)CC2)cc1 (stereo not given)	none (no result: INS promoter inh)
O=[N+]([O-])c1ccc(-n2nnnc2-c2ccccc2)c([N+](=O)[O-])c1	S1P4 antag 35.2 | S1P4 antag cf 52.7 | S1P1 antag inactive
COc1ccc(CN(C(=O)c2oc3ccccc3c2C)C2CCS(=O)(=O)C2)cc1OC (stereo not given)	S1P4 antag 32 | S1P4 antag cf inactive | S1P1 antag inactive
CCCCNC(=O)CN1C(=O)c2cccc(N)c2C1=O	S1P4 antag 39 | S1P4 antag cf inactive | S1P1 antag inactive
Cc1cc(C)cc(NC(=O)c2ccc([N+](=O)[O-])o2)c1	S1P4 antag 62.7 (no result: INS promoter inh) | S1P4 antag cf 88.6 | S1P1 antag inactive
O=C(Nc1nnc(-c2cccs2)o1)C1CC1	S1P4 antag 30.8 (no result: INS promoter inh) | S1P4 antag cf inactive | S1P1 antag inactive
O=c1[nH]c2cc3c(cc2cc1C(c1nnnn1CC1CCCO1)N1CCCC1)OCO3 (stereo not given)	none
Cc1ccccc1CS(=O)(=O)c1nnc([C@H](CC(C)C)NC(=O)OC(C)(C)C)o1	S1P4 antag 86 | S1P4 antag cf 113 | S1P1 antag inactive
CC(NC(=O)c1cccc(Cn2cc([N+](=O)[O-])cn2)c1)c1ccc(C(C)(C)C)cc1 (stereo not given)	S1P4 antag 76 (no result: S1P3 antag, Insulin prom up) | S1P4 antag cf inactive | S1P1 antag inactive
CC(C)C(=O)N1CCN(c2ccc(NC(=O)c3ccc([N+](=O)[O-])o3)cc2)CC1	S1P4 antag 69.8 (no result: INS promoter inh) | S1P4 antag cf 88.0 | S1P1 antag 66.2
COc1ccc(/C=N/Nc2nn3cnnc3c3ccccc23)cc1	S1P4 antag 30.4 (no result: Hsp70 act, INS promoter inh) | S1P4 antag cf inactive | S1P1 antag inactive
CCOc1ccc(S(=O)(=O)NCCCN2CCCC2=O)cc1	none (no result: INS promoter inh)
CCN1C(=O)CS/C1=N\S(=O)(=O)c1ccc(Cl)cc1	none
CC[C@@H](C)[C@H](NC(=O)OC(C)(C)C)c1nnc(S(=O)(=O)Cc2cc(C)ccc2C)o1	S1P4 antag 57, INS promoter inh 72 | S1P4 antag cf 105 | S1P1 antag inactive
O=C(NC(Cc1ccccc1)C(=O)Oc1ccc2c(C(F)(F)F)cc(=O)oc2c1)OCc1ccccc1 (stereo not given)	S1P4 antag 30 | S1P4 antag cf 47 | S1P1 antag inactive
CCN(CC)C(=O)CSC1=Nc2ccccc2C2=NC(c3ccccc3)C(=O)N12 (stereo not given)	none (no result: S1P3 antag)
Cc1ccccc1NC(=O)CCn1c(=O)oc2ccccc21	none (no result: INS promoter inh)
COc1ccc(CNC(=O)CN2CCN(S(=O)(=O)c3cccs3)CC2)cc1OC	none
Nc1nc(SCc2ccc(Cl)cc2Cl)n[nH]1	none
CCOC(=O)c1cnc(SC2CC(=O)N(c3ccc(C)cc3)C2=O)nc1N (stereo not given)	S1P4 antag 44 (no result: S1P3 antag) | S1P4 antag cf inactive | S1P1 antag inactive
CCCSc1nnc(NC(=O)Nc2ccccc2OC)s1	none (no result: Hsp70 act, INS promoter inh)
CCCN1C(=O)/C(=C/c2ccc(OCC(=O)OCC)cc2)NC1=S	S1P4 antag 30.3 (no result: Insulin prom up, INS promoter inh) | S1P4 antag cf inactive | S1P1 antag inactive
Oc1ccc(C2C=C(c3ccc(F)cc3)Nc3ncnn32)cc1 (stereo not given)	S1P4 antag 42.5 (no result: Hsp70 act, INS promoter inh) | S1P4 antag cf inactive | S1P1 antag inactive
CC1CCCCC1NC(=O)CN1C(=O)c2cccc(N)c2C1=O (stereo not given)	S1P4 antag 32 (no result: INS promoter inh) | S1P4 antag cf 30 | S1P1 antag inactive

Screens deposited in PubChem BioAssay by several laboratories.
